Bioassay records (PubChem)
Hits are enriched below; roughly 3.1% of the tested compounds scored in any of these assays.
FAS-TE inh: blocks the thioesterase domain of human fatty acid synthase; P49327; recombinant FAS-TE, OMFH fluorogenic substrate, fluorescence endpoint; inhibition, % at 15 µM; 360,000 compounds, 0.67% hits; AID 602261;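 active = compounds whose normalised, plate-corrected inhibition of enzyme fluorescence in the single-dose primary screen is 50% or more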
Mot1-301 SUMO: SUMOylation pathway inhibition by Mot1-301 growth rescue. S. cerevisiae Mot1-301 growth rescue, ATP luminescence, 38.5C; percent above DMSO median, 100 means doubled. growth rescue, % at 18.8 µM. 320,000 compounds, 1% hits;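 active = every valid replicate shows activation above 250% relative to neutral control wells; inactive = the rest, any valid replicate at or below 250%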
NadD inh: inhibitors of Staphylococcus aureus NadD. purified NadD enzyme, colorimetric absorbance read-out. inhibition, % at 20 µM. 360,000 compounds, 0.78% hits. AID 602399; in the data active = inhibition above about 26%
ATG4B inhibitor: ATG4B (human) cysteine protease inhibition | Q9Y4P1 | ATG4B cleavage of LC3-PLA2, NBD-HPC fluorescence, 1 h | 340,000 compounds, 0.51% hits | inhibition, % at 8.33 µM; in the data active = inhibition above about 40%
Calb FLC: affects C. albicans growth with fluconazole | C. albicans CaCi-2 (fluconazole-resistant clinical isolate) + fluconazole, Alamar Blue growth, 48 h | growth inhibition, % (test concentration not listed) | 300,000 compounds, 0.57% hits | AID 1979;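 active = growth inhibition above about 58% in most replicates, limit read from the data, passing the limit was not always enough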;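 also: all wells also contain fluconazole at 8 µg/ml as a sub-toxic cotreatment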
FAS-TE conf: FAS thioesterase (human) inhibition, confirmation | shares compounds with FAS-TE inh | recombinant FAS-TE, OMFH fluorogenic substrate, fluorescence | inhibition, % at 15 µM | 2,300 compounds, 45% hits;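 active = compounds inhibiting the enzyme by at least 50% at 15 µM in any one of the replicates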
Hits are given with their value; . = inactive; ? = inconclusive; / = no result shown.

SMILES | FAS-TE inh | Mot1-301 SUMO | NadD inh | ATG4B inhibitor | Calb FLC | FAS-TE conf
CC(=O)Oc1cccc(N2C(=O)c3cccc4c([N+](=O)[O-])ccc(c34)C2=O)c1 | . | . | . | . | . | /
O=C(COc1ccc(Br)cc1)N(Cc1ccco1)C1CCS(=O)(=O)C1 (stereo not given) | . | . | . | . | . | /
NC(=O)c1ccc(/C=N/O)nc1 | . | . | . | . | . | /
CCN(c1ccccc1)S(=O)(=O)c1ccc(NC(=O)c2nc(S(C)(=O)=O)ncc2Cl)cc1 | 58 | . | . | . | . | 61
CC(C)C(=O)Nc1nc(-c2ccc(S(=O)(=O)N3CCOCC3)cc2)cs1 | 85 | . | . | . | . | 86
O=C(Nc1ccc(NC(=O)c2ccccc2)c2ccccc12)c1ccccc1 | . | / | . | / | / | /
COc1ccc([C@@H]2[C@@H]3C(=O)N(C(C)(C)C)C(=O)[C@@H]3[C@]3(Cc4ccc(Cl)cc4)C(=O)N(c4cccc(Br)c4)C(=O)N23)cc1 | 95 | . | . | . | . | .
CN1CCN(C(=O)c2ccc(OCCOc3ccccc3)cc2)CC1 | . | . | . | . | . | /
CC(NC(=O)c1ccc([N+](=O)[O-])cc1[N+](=O)[O-])c1ccc(-c2ccccc2)cc1 (stereo not given) | 55.3 | . | . | . | . | .
COc1cccc(N(C(=O)c2snc(C(N)=O)c2N)C(C(=O)NCC2CCCO2)c2ccc3ncccc3c2)c1 (stereo not given) | . | . | . | . | . | /
Cc1[nH]c(C)c(S(=O)(=O)NCCc2ccc(S(N)(=O)=O)cc2)c1C(=O)N1CCCC1 | . | . | . | . | . | /
NS(=O)(=O)c1ccc(NC(=S)Nc2ccn(Cc3cccc4ccccc34)n2)cc1 | . | . | . | . | . | /
COC(=O)C(C)N1CCC(=O)c2ccccc2S1(=O)=O (stereo not given) | . | . | . | . | . | /
COc1ccc(Cl)c2sc(N(CCN(C)C)C(=O)C3=COCCO3)nc12 | . | / | . | . | / | /
O=C(O)CCc1ccc(S(=O)(=O)Nc2cc(C(F)(F)F)ccc2N2CCCC2)cc1 | . | / | . | . | / | /
COc1ccc2[nH]c3c(c2c1)CCN1C(=O)C(CC(=O)NCc2ccc(OC)c(OC)c2)C[C@H](C(=O)N2CCOCC2)[C@@]31CCC1CCCC1 (stereo not given in full) | . | / | . | / | / | /
O=C(Nc1nc(-c2cccc([N+](=O)[O-])c2)cs1)C(c1ccccc1)c1ccccc1 | 52 | / | . | . | . | .
COc1ccc(C(=O)N/C(=C\c2cn(S(=O)(=O)N(C)C)c3ccccc23)C(=O)N2CCCC2)cc1 | 80 | / | . | / | / | 90
COc1ccc(C(=O)N/C(=C\c2cn(S(=O)(=O)N(C)C)c3ccccc23)C(=O)N2CCOCC2)cc1 | 82 | . | . | . | . | 71
O=C1c2ccc(Cl)cc2S(=O)(=O)c2cccc(C(=O)N3CCN(c4ncc(Br)cn4)CC3)c21 | 68 | . | . | . | / | .
O=C(Cc1ccc(Cl)cc1)NNC(=O)C1CC=CCC1C(=O)O (stereo not given) | . | . | . | / | . | /
O=S(=O)(c1ccc(-c2csc(-c3cccnc3)n2)cc1)N1CCCC1 | 81 | / | . | . | ? | 86
CCOc1ccc(C2=NNC(c3cccnc3)=Nc3ccc(OC)cc32)cc1 | . | . | . | . | . | /
COC(=O)[C@]1(Cc2ccccc2)N[C@H](c2ccc(-c3ccc(Cl)c(Cl)c3)cc2)[C@@H]2C(=O)N(C)C(=O)[C@@H]21 | 90 | . | . | . | . | .
Cn1ncc2c(Nc3ccc(Br)cc3)nc(Nc3ccc(Br)cc3)nc21 | 50 | . | . | . | . | .
SMILES | FAS-TE inh | Mot1-301 SUMO | NadD inh | ATG4B inhibitor | Calb FLC | FAS-TE conf
COc1ccccc1C(=O)Nc1nc(-c2ccc(S(=O)(=O)N3CCOCC3)cc2)cs1 | 52 | . | . | . | . | 23
Cc1ccn(CC(=O)N2CCCC(C(=O)c3cccc4ccccc34)C2)n1 (stereo not given) | . | . | . | . | . | /
O=C(/C=C/[C@H]1O[C@@H](n2ccc(=O)[nH]c2=O)[C@H](O)[C@@H]1O)NCc1cccs1 | . | / | . | / | / | /
O=C(Cc1ccc(F)cc1)Nc1nc(-c2ccc(F)c(F)c2)cs1 | 51 | . | . | . | . | .
COc1ccc(CCNCc2cc(C)n(-c3ccc(OC)cc3)c2C)cc1 | . | . | . | . | . | /
C/C(CCc1oc2ccc(Br)cc2c1-c1ccc(C)o1)=N/O | . | . | . | . | . | /
CCOC(=O)c1nc(NNC(=O)c2ccc([N+](=O)[O-])cc2)sc1C | 53 | . | . | . | 116 | .
O=C1S/C(=C\c2ccc(O)c([N+](=O)[O-])c2)C(=O)N1Cc1cccc([N+](=O)[O-])c1 | 78 | . | . | . | . | 51
COc1ccccc1C(C)NS(=O)(=O)c1cccs1 (stereo not given) | / | . | / | / | . | /
Cc1ccccc1-n1cnc2c(sc3nc(N4CCOCC4)c4c(c32)CCCC4)c1=O | 66 | . | . | . | . | .
Cc1c(C(=O)Nc2ccc(Cl)cc2)c2ccccn2c1C(=O)c1ccccc1 | . | . | . | . | . | /
O=[N+]([O-])c1ccc(C(O)C(CO)NC(=S)Nc2ccccc2)cc1 (stereo not given) | 59 | . | . | . | . | 55
O=c1c2ccccc2c(C=Nc2ccc(S(=O)(=O)N3CCCCC3)cc2)c(O)n1-c1ccc(Cl)cn1 | 61 | . | . | . | . | .
CN(C)CCNC(=O)C(=O)NCC1CCCN1S(=O)(=O)c1cccs1 (stereo not given) | . | . | . | . | . | /
O=C1c2ccc(Cl)cc2S(=O)(=O)c2cccc(C(=O)N3CCC(Cc4ccccc4)CC3)c21 | 84 | . | . | . | / | .
C[C@H](CO)N1C[C@H](C)[C@@H](CN(C)C(=O)NC2CCCCC2)Oc2c(NC(=O)Nc3ccc4c(c3)OCO4)cccc2C1=O | 82 | . | . | . | / | 85
O=C(NCCCN1CCN(c2ccccc2F)CC1)Nc1ccc(F)cc1 | . | . | . | . | . | /
CC(=O)N/N=C(/C)c1ccc(NC(=O)c2csc(C)c2C)cc1 | . | . | . | . | . | /
Cc1c(C(=O)Nc2ccc(Cl)cc2)c2ccccn2c1C(=O)c1ccc([N+](=O)[O-])cc1 | 71 | . | . | . | . | .
